Test results published in PubChem BioAssay AID720597 (Broad Institute, 2013).
Results with a measured potency or affinity are listed apart.

molecular target: NAD-dependent protein deacylase sirtuin-5, mitochondrial (Homo sapiens) (UniProt Q9NXA8); assay: SIRT5 deacylase inhibitors, dose response, biochemical, fluorescence imaging, cherry-pick, set 6 (AID 720597); conditions: Purified SirT5, succinyl-peptide-AMC/trypsin fluorescence; series mostly up to 15 µM; activity change, negative = inhibition: at the top concentration;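 further: lower AMC signal can also come from blocking the trypsin step; 0% = median of neutral control wells and -100% = median of positive control wells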
Sequence (Q9NXA8 whole entry, looked up): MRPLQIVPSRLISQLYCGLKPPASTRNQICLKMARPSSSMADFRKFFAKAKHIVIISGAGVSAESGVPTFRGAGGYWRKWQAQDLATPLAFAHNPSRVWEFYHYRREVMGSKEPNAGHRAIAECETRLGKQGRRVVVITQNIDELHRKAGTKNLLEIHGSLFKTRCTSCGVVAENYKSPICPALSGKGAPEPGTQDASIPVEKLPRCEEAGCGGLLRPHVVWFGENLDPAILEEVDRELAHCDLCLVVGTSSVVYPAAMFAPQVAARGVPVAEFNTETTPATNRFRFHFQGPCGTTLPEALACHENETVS

Activity change, negative = inhibition, inactive:
Cc1ccc(S(=O)(=O)Nc2ccc3c(c2)CC(=O)N([C@@H](C)CO)C[C@H](C)[C@@H](CN(C)Cc2ccc(-c4ccccc4)cc2)O3)cc1 33.9%
COc1ccc(S(=O)(=O)N(C)C[C@@H]2OCCCC[C@@H](C)Oc3ccc(NS(=O)(=O)c4ccc(C)cc4)cc3C(=O)N([C@@H](C)CO)C[C@@H]2C)cc1 -14.6%
C[C@H]1CN([C@@H](C)CO)S(=O)(=O)c2ccc(C#Cc3ccc(F)cc3)cc2O[C@@H]1CN(C)S(C)(=O)=O 8.38%
COc1ccc(S(=O)(=O)Nc2ccc3c(c2)C(=O)N([C@@H](C)CO)C[C@H](C)[C@@H](CN(C)S(=O)(=O)c2ccccc2)OCCCC[C@@H](C)O3)cc1 6.19%
C[C@H]1CN([C@@H](C)CO)C(=O)c2cc(C#CCN(C)C)cnc2O[C@@H]1CN(C)Cc1ccncc1 -24.8%
C[C@H](CO)N1C[C@H](C)[C@@H](CN(C)Cc2ccc(Oc3ccccc3)cc2)Oc2ccc(NS(=O)(=O)c3ccc(Cl)cc3)cc2CC1=O 3.3%
Cc1ccc(S(=O)(=O)N[C@@H]2C=C[C@H](CC(=O)N3CCN(c4ccccc4)CC3)O[C@@H]2CO)cc1 1.72%
C[C@H](CO)N1C[C@H](C)[C@H](CN(C)Cc2ccccc2)Oc2cc(/C=C/c3ccccc3)ccc2S1(=O)=O -19.4%
C[C@H]1CN([C@@H](C)CO)S(=O)(=O)c2ccc(C#CC(C)(C)O)cc2O[C@H]1CN(C)Cc1ccc(-c2ccccc2)cc1 17.7%
C[C@H]1CN([C@@H](C)CO)S(=O)(=O)c2ccc(C#CC3CC3)cc2O[C@@H]1CN(C)Cc1ccc(F)cc1 2.42%
Cc1ccccc1S(=O)(=O)N1CCCCN2[C@H](CO)[C@@H](c3ccc(-c4ccccc4)cc3)[C@@H]2C1 -8.88%
C[C@H](CO)N1C[C@H](C)[C@@H](CN(C)Cc2ccncc2)Oc2ncc(C#CCN(C)C)cc2C1=O -24.7%
